# Measurements published in publication PMC11062922 (Nature Chemical Biology, 2023).
# Like-named read-outs stand apart in the source and are kept apart here.
# Experiments:
# Set-up in all cases: species or system human, MV4-11 + K-562 + COLO205 + SK-N-BE2 + OVCAR-8
# ABL2 = conditions: read-out: apparent Kd; compound concentrations: 100 nM and 1000 nM (sheet 'Samples'), CATDS: 7.86907844661483E-2; n = 1
# FYN = conditions: read-out: apparent Kd, n = 1
# GAK = conditions: read-out: apparent Kd, compound concentrations: 100 nM and 1000 nM (sheet 'Samples'), n = 1
# LCK = conditions: read-out: apparent Kd; compound concentrations: 100 nM and 1000 nM (sheet 'Samples'), CATDS: 4.6764709487854099E-2; n = 1
# RIPK3 = conditions: read-out: apparent Kd, n = 1
# YES1 = conditions: read-out: apparent Kd; compound concentrations: 100 nM and 1000 nM (sheet 'Samples'), CATDS: 4.9089753875203201E-2; n = 1
# EGFR = conditions: read-out: apparent Kd, compound concentrations: 100 nM and 1000 nM (sheet 'Samples'), n = 1
# FRK = conditions: read-out: apparent Kd; compound concentrations: 100 nM and 1000 nM (sheet 'Samples'), CATDS: 2.9445586686104801E-2; n = 1
# PTK6 = conditions: read-out: apparent Kd; compound concentrations:100 nM and 1000 nM (sheet 'Samples'); n = 1
# RET = conditions: read-out: apparent Kd; compound concentrations:100 nM and 1000 nM (sheet 'Samples'); n = 1
# ACOX1 = conditions: read-out: apparent Kd, n = 1
# RIPK2 = conditions: read-out: apparent Kd; compound concentrations: 100 nM and 1000 nM (sheet 'Samples'), CATDS: 0.14252909212912099; n = 1
# HCK = conditions: read-out: apparent Kd, n = 1
# LYN = conditions: read-out: apparent Kd; compound concentrations: 100 nM and 1000 nM (sheet 'Samples'), CATDS: 3.75888213105793E-2; n = 1
# [1] = compound concentrations:100 nM and 1000 nM (sheet 'Samples')
smiles,measurement,setting,value
CC(=O)N1CCN(c2ccc(Nc3nccc(-c4sc(C(C)C)nc4-c4cccc(NS(=O)(=O)c5cccc(Cl)c5)c4)n3)cn2)CC1 [GSK1660437A],potency estimated from few doses,ABL2,351 nM
same,potency estimated from few doses,"FYN; compound concentrations: 100 nM and 1000 nM (sheet 'Samples'), CATDS: 4.41921751489057E-2",1120 nM
same,potency estimated from few doses,GAK; CATDS: 7.8355019854230004E-2,353 nM
same,potency estimated from few doses,LCK,973 nM
same,potency estimated from few doses,"RIPK3; compound concentrations: 100 nM and 1000 nM (sheet 'Samples'), CATDS: 3.6291204942441098E-2",2010 nM
same,potency estimated from few doses,YES1,868 nM
O=S(=O)(CCOCc1ccc(-c2ccc3ncnc(Nc4ccc(OCc5cccc(F)c5)c(Cl)c4)c3c2)o1)c1ccccc1 [GW615311X],potency estimated from few doses,EGFR; CATDS: 3.2602064025644098E-2,997 nM
same,potency estimated from few doses,FRK,1220 nM
same,potency estimated from few doses,"FYN; compound concentrations: 100 nM and 1000 nM (sheet 'Samples'), CATDS: 3.12916843215739E-2",1080 nM
Nc1nc(N)c2nc(-c3ccccc3)[nH]c2n1 [SKF-12778],potency estimated from few doses,PTK6,1150 nM
Cl.Cn1c(=O)c(Cc2ccc(F)cc2F)cc2cnc(NC3CCOCC3)nc21 [RO3308757-001],potency estimated from few doses,RET,877 nM
Cn1cc(-c2cnc(N)c3c(-c4ccc5c(c4)CCN5C(=O)Cc4ccccc4)csc23)cn1 [GSK2593074A],potency estimated from few doses,PTK6,1340 nM
CC(C)c1nc(-c2ccc(F)c(NS(=O)(=O)c3c(F)cccc3F)c2)c(-c2ccnc(Nc3ccc(N4CCOCC4)nc3)n2)s1 [GSK1804250A],potency estimated from few doses,FYN; [1],944 nM
same,potency estimated from few doses,RIPK3; [1],2130 nM
COc1cc(/C=N/Nc2ncnc3[nH]ncc23)ccc1O [GW578748X],potency estimated from few doses,RET,494 nM
COc1cccc(C2=C(c3cn(C)c4c(C)cccc34)C(=O)NC2=O)c1 [RO3301012-000],potency estimated from few doses,"ACOX1; compound concentrations: 100 nM and 1000 nM (sheet 'Samples'), CATDS: 0.48882093351054501",97.9 nM
same,potency estimated from few doses,RIPK2,770 nM
COc1cc2ncn(-c3cc(OCc4sccc4Cl)c(C(N)=O)s3)c2cc1OC [GSK448459A],potency estimated from few doses,ACOX1; [1],1270 nM
COc1ccc(S(=O)(=O)NC2CCN(c3cc(C)nc(Nc4cccc(C#N)c4)n3)CC2)cc1.O=C(O)C(F)(F)F [GSK1653539A],potency estimated from few doses,"ACOX1; compound concentrations: 100 nM and 1000 nM (sheet 'Samples'), CATDS: 0.290276615306997",1770 nM
Cc1ccc(NC(=O)c2ccc(Cl)cc2)cc1-c1ccc(C(=O)Nc2ccncc2)cc1 [GSK1398467A],potency estimated from few doses,"ACOX1; compound concentrations: 100 nM and 1000 nM (sheet 'Samples'), CATDS: 0.25978974702241497",761 nM
NC(=O)c1sc(-n2cnc3ccc(C(F)(F)F)cc32)cc1OCc1ccccc1Br [GW853606X],potency estimated from few doses,ACOX1; [1],2200 nM
Cn1cc(C2=C(c3cn(CCCCCO)c4ccccc34)C(=O)NC2=O)c2ccccc21 [RO0318053-000],potency estimated from few doses,"ACOX1; compound concentrations: 100 nM and 1000 nM (sheet 'Samples'), CATDS: 0.35843240047959801",34.1 nM
Clc1ccc(-c2nn3ncccc3c2-c2ccnc(Nc3ccccc3)n2)cc1 [GW829055X],potency estimated from few doses,"HCK; compound concentrations: 100 nM and 1000 nM (sheet 'Samples'), CATDS: 3.5992477058575501E-2",1500 nM
same,potency estimated from few doses,LYN,1350 nM
COc1ccc(C2=NC(c3ccc(Cl)cc3F)C(C(=O)Nc3ccc4[nH]ncc4c3)=C(C)N2)cn1.O=C(O)C(F)(F)F (stereo not drawn) [GSK534913A],potency estimated from few doses,ACOX1; [1],1050 nM
Fc1cccc(COc2ccc(Nc3ncncc3C#Cc3ccccc3)cc2Cl)c1 [GW651576X],potency estimated from few doses,EGFR; CATDS: 8.85764063435832E-2,663 nM
NC(=O)c1cccnc1COc1cc(-c2ccc(N3CCOCC3)nc2)cc2ncccc12 [BI01125081],potency estimated from few doses,HCK; [1],1350 nM
CCCCCNC(=O)[C@@H]1CCCN2C(=O)CC[C@H](NC(=O)[C@H](Cc3ccc(OP(=O)(O)O)cc3)NC(C)=O)C(=O)N12 [RO0324694-000],potency estimated from few doses,ACOX1; [1],1640 nM
COc1ccc(-c2nn3ncccc3c2-c2ccnc(Nc3ccc4c(c3)OCCO4)n2)cc1 [GW827106X],potency estimated from few doses,"ACOX1; compound concentrations: 100 nM and 1000 nM (sheet 'Samples'), CATDS: 4.5987124512604401E-2",1840 nM
same,potency estimated from few doses,GAK; CATDS: 6.3505143893273594E-2,888 nM
